Screening results deposited in PubChem BioAssay by several laboratories.
KLK7 zymogen act = activates the human kallikrein-7 zymogen | purified proKLK7, EDANS-DABCYL substrate fluorescence; 100% is mature enzyme control, 0% vehicle | activation, % at 7 µM | 370,000 tested, 0.9% active | AID 652039;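 active = activation above the mean of all tested compounds plus 3 SD, computed per campaign excluding outliers beyond control limits, cut at about 13% in these data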
FAS-TE inh = FAS thioesterase (human) inhibition; P49327; recombinant FAS-TE, OMFH fluorogenic substrate, fluorescence endpoint; inhibition, % at 15 µM; 360,000 tested, 0.67% active; AID 602261;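 active = compounds whose normalised, plate-corrected inhibition of enzyme fluorescence in the single-dose primary screen is 50% or more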
ADAM17 inh = inhibitors of human ADAM17; P78536; recombinant ADAM17, EDANS/DABCYL FRET peptide cleavage; inhibition, % at 6.95 µM; 370,000 tested, 0.83% active; AID 720648;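 active = inhibition above the mean of compounds lying between control limits plus 3 SD, set per campaign, cut at about 8.5% in these data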
NR3A LBD binder = NR3A (human) ligand-binding domain modulation | NR3A LBD differential scanning fluorimetry, Tm shift; 0% = protein alone, 100% = glycine-bound protein | Tm shift relative to glycine control, % at 25 µM | 340,000 tested, 2.5% active;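 active = melting temperature shift of at least 10% of the positive control shift, at one fixed dose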
ADAM10 inh = inhibits human ADAM10. O14672. recombinant ADAM10, EDANS/DABCYL FRET peptide cleavage, 3 h. inhibition, % at 7 µM. 370,000 tested, 0.62% active. AID 720582;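 active = inhibition above a per-campaign cutoff equal to the mean of compounds falling between control-based bounds plus 3 SD, cut at about 20% in these data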
Target sequence (O14672 214-748 limits assumed): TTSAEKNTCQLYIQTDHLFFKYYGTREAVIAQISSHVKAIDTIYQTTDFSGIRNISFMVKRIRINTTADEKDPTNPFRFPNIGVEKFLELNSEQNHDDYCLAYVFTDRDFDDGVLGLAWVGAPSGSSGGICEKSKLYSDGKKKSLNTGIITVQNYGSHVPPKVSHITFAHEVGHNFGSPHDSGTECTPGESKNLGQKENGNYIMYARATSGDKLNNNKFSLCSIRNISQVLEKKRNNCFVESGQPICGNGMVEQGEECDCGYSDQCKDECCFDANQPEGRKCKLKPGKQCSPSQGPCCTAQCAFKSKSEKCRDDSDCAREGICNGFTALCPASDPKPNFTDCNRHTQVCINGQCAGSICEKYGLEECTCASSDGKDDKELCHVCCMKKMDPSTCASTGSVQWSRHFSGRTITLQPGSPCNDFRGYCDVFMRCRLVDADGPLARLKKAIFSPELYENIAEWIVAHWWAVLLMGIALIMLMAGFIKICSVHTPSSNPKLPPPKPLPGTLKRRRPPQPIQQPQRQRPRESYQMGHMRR
KLK7 act conf = proKLK7 activation, confirmation; purified proKLK7, EDANS-DABCYL substrate fluorescence; scaled: vehicle 0, mature enzyme 100; AID 686949; shares compounds with KLK7 zymogen act; activation, % at 7 µM; 3,200 tested, 68% active;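 active = activation, as change over the incubation, above the mean of all tested compounds plus 3 SD, cut at about 13% in these data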
EDANS-DABCYL int = counter-screen for kallikrein-7 activators: EDANS-DABCYL optical interference. 3,200 tested, 80% active. activation, % at 7 µM. EDANS-DABCYL substrate fluorescence interference, no enzyme, 4 h; solvent 0%, active enzyme control 100%. shares compounds with KLK7 zymogen act;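 active = activation above the all-compound mean plus 3 SD, ignoring values outside control-based bounds, cut at about 4.8% in these data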;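 also: value is the 4 h activation minus the activation read at time zero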
Numbers stand for hits; . = inactive; / = no result shown. Hits are enriched below; roughly 4.6% of the tested compounds scored in any of these assays.

SMILES | KLK7 zymogen act | FAS-TE inh | ADAM17 inh | NR3A LBD binder | ADAM10 inh | KLK7 act conf | EDANS-DABCYL int
N#CCc1ccc(-c2cccc3nccn23)cc1 | 21.7 | . | . | / | . | 13.2 | 26.0
O=C(OCCN1CCN(C2CN(Cc3cn(Cc4ccccc4Cl)nn3)S(=O)(=O)C2)CC1)c1cc2ccccc2o1 (stereo unspecified) | . | / | . | / | . | / | /
CC(NC(=O)c1ccc(Cn2cc([N+](=O)[O-])cn2)cc1)c1ccccc1 (stereo unspecified) | . | . | . | . | . | / | /
COc1ccccc1N1CCN(C(c2cccs2)C(C)NC(=O)c2ccncc2)CC1 (stereo unspecified) | 295.8 | . | . | . | . | . | .
Cc1ccc(C2=CCN(C)C(=O)N2c2ccc([N+](=O)[O-])cc2)cc1 | . | / | . | / | . | / | /
N#Cc1cnn2c3c(cnc12)C(=O)N1CCc2ccccc2C1C3 (stereo unspecified) | 76.6 | . | . | . | . | . | .
CCCCCC[C@H](CN(CCCC)S(C)(=O)=O)c1ccccc1 | . | / | . | / | . | / | /
C[C@@]12C(=O)Nc3cc(Cl)ccc3C(=O)N1[C@H]1c3cc(Cl)ccc3OC[C@@H]1[C@@H]2c1ccccc1 | . | . | . | . | . | / | /
CCOCCOC(=O)C1=C(C)NC2=C(C(=O)CC(c3cccs3)C2)C1c1ccsc1 (stereo unspecified) | 90 | . | . | . | . | . | .
COc1cccc2c(=O)c3c(cnn3C)n(C)c12 | 49 | . | . | . | . | 68 | 67
COc1cc2c(cc1OC)C(C)=NC1(CCCCC1)C2 | 101 | . | . | . | . | 61 | 66
COc1cc2cncc(Cc3ccccc3)c2cc1O | 22 | . | . | . | . | 17 | 21
O=c1cc(CN2CCN(Cc3ccccc3)CC2)c2ccc(O)cc2o1 | 71 | . | . | . | . | 65 | 72
Cc1nn(C)cc1NC(=O)C[C@H]1CC[C@H]2[C@@H](COc3ccc(NC(=O)Nc4ccccc4)cc3C(=O)N2C)O1 | . | / | . | / | . | / | /
O=c1[nH]c2ccccc2c(=O)c2ccccc12 | . | . | . | / | . | / | /
CN(C)CCCn1c(N)c(C#N)c2nc3ccccc3nc21 | 121 | . | . | . | . | 63 | 72
O=C1c2ccccc2NC(c2cccnc2)N1c1ccccc1F (stereo unspecified) | 22.8 | . | . | . | . | 40.1 | 31.7
CC[C@@H](C)[C@H](NC(=O)Cc1c(C)c2c(cc(C)c3c(C)c(C)oc32)oc1=O)C(=O)O | . | . | . | . | . | / | /
CN1CCN(Cc2c(O)ccc3c(-c4ccccc4)cc(=O)oc23)CC1 | 17.0 | . | . | . | . | . | .
O=C(Cc1cccs1)Nc1ccc(C(=O)O)cc1 | . | . | . | . | . | / | /
N#CC1=C(N)C(C#N)(C#N)[C@H](c2ccncc2)[C@H]2CN(C(=O)OCc3ccccc3)CC=C12 | 31 | . | . | . | . | 27 | 21
COCC(=O)Nc1ccc(-c2cn3cccnc3n2)cc1 | 25 | . | . | . | . | 63 | 81
CC1CN(C(=O)c2cc3ccccc3cc2O)CC(C)O1 (stereo unspecified) | . | . | . | . | . | / | /
Nc1nc(N)c2c(ccc3nccc32)[nH]1 | 195.4 | . | . | . | . | 76.3 | 80.7
O=c1oc2c(CN3CCCCC3)c(O)ccc2cc1-c1nc2ccccc2[nH]1 | . | . | . | . | . | / | /
SMILES | KLK7 zymogen act | FAS-TE inh | ADAM17 inh | NR3A LBD binder | ADAM10 inh | KLK7 act conf | EDANS-DABCYL int
O=c1oc2c(CN3CCN(CCO)CC3)c(O)ccc2cc1-c1ccccn1 | 60.3 | . | . | . | . | 69.8 | 81.9
CCc1cc(=O)oc2c3c(cc(OCC(=O)NCc4ccccn4)c12)OC(C)(C)CC3 | 20.0 | . | . | . | . | . | .
CCCCCCCCCCOC(=O)Cn1c(COc2ccccc2)[n+](C)c2ccccc21 | . | . | . | . | . | / | /
CCOC(=O)c1cc2c(s1)-c1c(C)cccc1OC2 | . | . | . | . | . | / | /
CC(=O)Oc1cc(OC(C)=O)c2c(C)cc(=O)oc2c1 | 50 | . | . | . | . | 550 | 534
O=C(NC1CCCCN(Cc2cccc(C(F)(F)F)c2)C1=O)c1c(F)cccc1F (stereo unspecified) | . | / | . | / | . | / | /
CN(C)CCCNc1oc(-c2ccc(Cl)cc2)nc1C#N | 34 | . | . | . | . | 24 | 21
Cc1c(O)ccc2c3c(c(=O)oc12)CCCC3 | 32.1 | . | . | . | . | 71.2 | 64.4
COC1=C[C@H](C(=O)NCc2ccccc2)[C@H](C)[C@@H](c2ccccc2)CC1=O | . | / | . | / | . | / | /
c1ccc2c(c1)OCc1nccn1-2 | . | / | . | / | . | / | /
COc1ccc(C(=O)N2CCC(Oc3cccnc3)CC2)c(OC)c1 | . | / | . | / | . | / | /
COc1cccc(OC)c1NC(=O)OC1CCC12CCC(c1ccccc1)CC2 (stereo unspecified) | / | / | . | / | . | / | /
CCc1cc2c(=O)c(Oc3ccccc3F)c(C)oc2c(CN(C)C)c1O | 63 | . | . | . | . | 72 | 74
CC1(C)C2CCC1(C)C(OC(=O)C[n+]1ccccc1N)C2 (stereo unspecified) | 52 | . | . | . | . | 99 | 100
ClCCN1C2=NCCCN2c2ccccc21 | . | . | . | . | . | / | /
Cc1cc(=O)oc2c(CN3CCCC3)c(O)ccc12 | 44.9 | . | . | . | . | 76.4 | 75.3
Cc1coc2c(C)c3oc(=O)c(CC(=O)N[C@@H](CC(C)C)C(=O)O)c(C)c3cc12 | . | . | . | . | . | / | /
C#CCN1C(=O)[C@@](O)(c2cccn2C)c2cc(F)ccc21 | . | / | . | / | . | / | /
O=C1c2ccccc2NC(c2ccco2)N1O (stereo unspecified) | . | . | . | . | . | / | /
COc1cc2c(cc1NC(=O)CSc1nnc(COc3ccccc3)n1Cc1ccco1)oc1ccccc12 | . | / | . | / | . | / | /
Cc1cc(=O)oc2c(CN3CCN(CCO)CC3)c(O)ccc12 | 119.9 | . | . | . | . | 65.4 | 68.5
COc1ccc(NC(=O)Nc2ccccc2OC)cc1 | . | . | . | . | . | / | /
Cc1cc(=O)oc2cc(OC(=O)CCCCCN3C(=O)c4ccccc4C3=O)ccc12 | 63 | . | . | . | . | 405 | 336
Cn1cccc1C(=O)N1CCN(S(=O)(=O)c2ccc(F)cc2)CC1 | . | / | . | / | . | / | /
CCOC(=O)c1cc2c(=O)n3ccccc3nc2n(CCCOC)c1=NC(=O)c1ccncc1 | 18 | . | . | . | . | . | .
